In the library only some 18% were active in any assay of this set; here they are far more common.
VDR inhibitor: inhibitors of human vitamin D receptor. actives 0.93% (n = 400,000). AID 504847. Potency, µM, without a hit: max response, negative = inhibition, hits mostly inhibitors. VDR-SRC2-3 peptide fluorescence polarization, 2 h
Target sequence (P11473 whole entry, looked up): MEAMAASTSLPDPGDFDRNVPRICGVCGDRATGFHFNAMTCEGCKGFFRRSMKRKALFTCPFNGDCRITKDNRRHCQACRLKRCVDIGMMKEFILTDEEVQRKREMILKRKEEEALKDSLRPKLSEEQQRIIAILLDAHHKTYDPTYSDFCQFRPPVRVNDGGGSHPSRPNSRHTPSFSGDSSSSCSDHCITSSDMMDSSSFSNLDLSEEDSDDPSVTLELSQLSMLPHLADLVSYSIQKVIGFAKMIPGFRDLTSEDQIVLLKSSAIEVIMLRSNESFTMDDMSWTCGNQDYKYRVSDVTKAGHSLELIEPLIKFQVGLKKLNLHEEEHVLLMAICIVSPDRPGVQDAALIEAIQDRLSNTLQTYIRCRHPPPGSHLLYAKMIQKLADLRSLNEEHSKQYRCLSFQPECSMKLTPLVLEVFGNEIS
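Fluorescence polarization assay of small-molecule disruption of VDR binding to coregulator peptide SRC2-3. Compounds and controls pin-transferred, then read after 2 h incubation at ambient room temperature.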
GCN5L2 inh: GCN5L2 (KAT2A) acetyltransferase inhibition | Potency, µM (titrated, usually from 58.9 µM), for inactives: at the highest dose activity change, negative = inhibition, actives largely listed as inhibitors | Q92830 | actives 0.21% (n = 390,000) | GCN5L2 HAT assay, ThioGlo1 CoA-SH fluorescence | AID 504327
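Enzyme at 20nM final was mixed with library compounds for 15 min at room temperature. Peptide H3(1-25) at 75uM, acetyl-CoA at 70uM and ThioGlo1 at 50uM were then added. Plates were read immediately and after 20 min (Ex340nm/Em540nm).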
TDP1 block: TDP1 (human) enzyme inhibition | Q9NUW8 | recombinant TDP1, AlphaScreen DNA substrate cleavage | Potency, µM (doses to about 130 µM), for inactives: at the top dose activity change, negative = inhibition, usual class: inhibitors | actives 0.28% (n = 350,000) | AID 485290; note: nearly all actives have a fitted effect of over 40% in size
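Steps: enzyme plus compound, 15 min RT; add biotin/phosphotyrosine-FITC oligonucleotide (15 nM final), react 5 min; add donor/acceptor beads (10 ug/ml final), 10 min; read AlphaScreen. Tdp1 at 1 nM final.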
PLK1 PBD inh: blocks phosphopeptide binding to human PLK1 polo-box domain. actives 2.8% (n = 360,000). P53350. Potency, µM, inactives show max response, negative = inhibition, hits mostly inhibitors. Plk1 PBD binding of FITC phosphopeptide, fluorescence polarization; note: series mostly up to about 57 µM; nearly all actives have a fitted effect of over 65% in size
TDP1 cell CPT: growth inhibition of DT40 Tdp1-/-;hTDP1 cells with camptothecin (screen for TDP1 inhibitors); chicken DT40 Tdp1-/-;hTDP1 cells + 20 nM CPT, ATP luminescence, 48 h; Potency, µM (titrated, usually from 46.2 µM), for inactives: at the highest dose activity change, negative = growth inhibition, hits mostly inhibitors; actives 12% (n = 420,000); AID 686979; note: nearly all actives have a fitted effect of over 55% in size
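Cell growth measured by CellTiter-Glo luminescence after a minimum 48 h, 37 C compound exposure with 20 nM CPT in Tdp1-knockout DT40 cells stably expressing hTDP1, seeded 400/well; qHTS titration format.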
DT40 TDP1 no CPT: qHTS for Inhibitors of human tyrosyl-DNA phosphodiesterase 1 (TDP1): qHTS in cells in absence of CPT | DT40 Tdp1-/- hTDP1 cells, no CPT, ATP luminescence, 48 h | AID 686978, 2013 | actives 15% (n = 420,000) | Potency, µM (titrated, usually from 46.2 µM), inactives show at the highest dose activity change, negative = growth inhibition, actives largely listed as inhibitors; note: nearly all actives have a fitted effect of over 55% in size
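Chicken DT40 Tdp1-/- cells stably complemented with human TDP1 were seeded at 400 cells/well with DMSO in place of 20 nM camptothecin. After compound pinning, cells grew at least 48 hr at 37 °C; viability read by CellTiter-Glo luminescence.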
* = called active by the depositor; ? = inconclusive; · = no result shown; [ ] = another dose, or the depositor's remark. Calls come from the whole dose curve; as a rule, active = well fitted curve in the direction sought with a large enough effect; inconclusive = small, poorly fitted or top-dose-only effect, or another doubt; inactive = no such curve, though single readings can be large; an effect the other way counts as inactive or inconclusive. % is set by controls: 0 for no effect and ±100 for the full control effect; potency is the fitted concentration of half-maximal effect.

SMILES | VDR inhibitor | GCN5L2 inh | TDP1 block | PLK1 PBD inh | TDP1 cell CPT | DT40 TDP1 no CPT
COc1ccc(Cc2c(C3CCCCC3)nc3ccc(Br)cn23)c(C)c1 | · | · | · | -20.9% | 16.4µM* | 23.1µM*
O=c1[nH]c2ccccc2nc1/C=C/c1ccc(Cl)cc1 | 22.4µM* | -4.5% | 5.4% | 3.36µM* | 13µM* | 23.1µM*
COc1ccc(NC(=O)c2ccc3c(SCC(=O)O)c4c(nc3c2)CCCC4)cc1OC | -6.1% | -14.7% | 3.5% | · | 5.8% | 0.8%
O=C1c2ccccc2C(=O)N1c1ccc(Cl)cc1 | · | -13.0% | 0.0% | · | · | ·
CC(C)CN(C(=O)COC(=O)c1cccc2ccccc12)c1c(N)n(Cc2ccccc2)c(=O)[nH]c1=O | -6.3% | -4.2% | · | -5.2% | ? | 16.4µM*
CC1Cc2nc(SCC(=O)N3CCN(c4ccccc4)CC3)n(CCc3ccccc3)c(=O)c2S1 (stereo not given) | 2.6% | -14.5% | 7.6% | -4.0% | 18.4µM* | 13µM*
O=C1C(Cl)=C(NCc2cccnc2)C(=O)c2ccccc21 | -7.7% | -14.2% | · | -25.9% | 13µM* | 8.2µM*
Fc1ccccc1N1CCN(C2CCN(Cc3c[nH]c4ccccc34)CC2)CC1 | 16.6% | -1.4% | 0.0% | -0.7% | 16.4µM* | ?
C[C@H](CO)N1C[C@H](C)[C@@H](CN(C)S(=O)(=O)c2cn(C)cn2)Oc2c(NC(=O)Nc3ccc(C(F)(F)F)cc3)cccc2C1=O | -1.1% | -5.5% | 1.7% | -12.2% | ? | -86.0%
CCn1c(CNC(=O)c2cccnc2)cc2ccccc21 | -15.5% | 2.5% | 2.8% | -4.9% | -17.6% | ?
CC1CCCCC1NS(=O)(=O)CCNC(=O)c1ccc2c(c1)OCO2 (stereo not given) | -4.6% | -4.8% | 0.1% | 5.0% | 3.3% | 13.8%
O=C1CSC(=S)N1Nc1ccccc1 | 18.8% | · | · | -28.9% | -14.0% | -14.2%
Cc1cc(N2CCCC2)nc(SCC(=O)c2ccccc2)n1 | 17.4% | -2.6% | 4.9% | -0.6% | ? | 23.1µM*
CCN(CC)CCN(Cc1cc2cc(C)c(C)cc2[nH]c1=O)C(=S)NCc1ccco1 | 25.9% | -1.8% | 5.6% | -4.3% | -24.3% | -19.7%
N#CCc1c(C#N)c(N)nc(N2CCN(Cc3ccc4c(c3)OCO4)CC2)c1C#N | -25.4% | 3.1% | 5.9% | 4.6% | ? | 11.6µM*
Cc1ccccc1NC(=O)CSc1cn(CC(=O)N2CCCCCC2)c2ccccc12 | 11.5% | -6.5% | 0.0% | · | ? | ?
O=c1[nH]cnc2c([N+](=O)[O-])cccc12 | 24.3% | 12.7% | 3.8% | -7.3% | -18.2% | 2.2%
O=C(O)c1cccc(NC2=C(Cl)C(=O)c3ccccc3C2=O)c1 | ? | -5.8% | -2.3% | 16.8µM* | 11.6µM* | 13µM*
COc1ccc(Cn2nnc3c(=O)[nH]c(C4CCCN(C(=O)c5ccc(C)cc5)C4)nc32)cc1 (stereo not given) | 0.0% | -3.0% | 2.5% | · | ? | ?
Cc1ccc2ncnc(Nc3cccc([N+](=O)[O-])c3)c2c1 | 6.3% | -1.2% | · | 2.3% | 23.1µM* | ?
CCCCOc1ccc(C(=O)N(Cc2ccc(C(C)C)cc2)C2CCS(=O)(=O)C2)cc1 (stereo not given) | 9.0% | -10.5% | 3.2% | · | ? | ?
COc1ccc(-c2noc(-c3ccccc3C(=O)NCc3ccco3)n2)cc1OC | -5.4% | -14.5% | 7.8% | -7.5% | ? | 14.6µM*
CN(C(=O)COC(=O)/C=C/c1ccc(Cl)c(Cl)c1)c1c(N)n(Cc2ccccc2)c(=O)[nH]c1=O | -6.2% | -6.1% | 0.2% | 1.0% | 9.2µM* | 16.4µM*
Cc1c(C(=O)N(C)C)sc2c1c(=O)n(-c1ccccc1C(F)(F)F)c(=O)n2Cc1cccc(F)c1 | -0.5% | -6.2% | 3.4% | · | -20.3% | -22.6%
O=C(CC12CC3CC(CC(C3)C1)C2)N/N=C\c1ccc[nH]1 | 2.9% | -10.5% | 2.6% | -0.6% | 6.5% | -15.5%
SMILES | VDR inhibitor | GCN5L2 inh | TDP1 block | PLK1 PBD inh | TDP1 cell CPT | DT40 TDP1 no CPT
COc1cc(Cl)ccc1OCc1cc(C(=O)N2CCN(C3CCCCC3)CC2)no1 | · | · | · | 9.1% | ? | 23.1µM*
CCN(CC)S(=O)(=O)c1ccc(N2CCOCC2)c(NC(=O)Cc2ccccc2F)c1 | -10.0% | -3.7% | -3.5% | -10.9% | -26.7% | 14.6µM*
CSc1ccccc1C(=O)NCC1Cc2cccc(-c3ncccc3C)c2O1 (stereo not given) | · | · | · | · | -7.5% | -23.2%
CC(Oc1cc(F)ccc1[N+](=O)[O-])C(=O)N(C)CC(=O)Nc1ccccc1C(F)(F)F (stereo not given) | -22.7% | 0.2% | 8.1% | -8.7% | -14.2% | -27.7%
O=C(CNc1cccc2ccccc12)N/N=C/C(Br)=C/c1ccccc1 | -5.9% | -1.6% | 9.0% | -5.8% | 11.6µM* | 10µM*
COc1ccccc1CC(Cc1nc2ccccc2[nH]1)c1nc2ccccc2[nH]1 (stereo not given) | 18.3% | 1.0% | 13.6%[56.1 µM] | -2.6% | ? | 29.9µM*
CCC(=O)Nc1cccc(C(=O)/C=C/c2ccccc2)c1 | 50.1µM* | -2.6% | · | -21.5% | 4.11µM* | 5.17µM*
CCN1CCN(C(=O)c2cc3c(s2)-c2c(C)cccc2OC3)CC1 | 2.2% | ? | · | -8.7% | ? | ?
Cc1c(CCOC(=O)C23CC4CC(CC(C)(C4)C2)C3)sc[n+]1Cc1ccccc1 | 19.4% | 1.5% | 2.9% | ? | 4.11µM* | 2.91µM*
Cc1cccc(C)c1Nc1nnc(SCC(=O)Nc2cc(S(=O)(=O)N3CCCCC3)ccc2Cl)s1 | 4.5% | -6.6% | 5.8% | -3.1% | ? | 20.6µM*
Cc1ccc(C2=NN(CC(=O)O)C(=O)CC2)cc1 | -21.2% | 1.8% | · | -11.0% | 7.3% | 19.2%
COc1ccccc1-c1cc2nc(C)c(CCC(=O)NCCc3ccc(SC)cc3)c(C)n2n1 | -0.9% | -29.7% | 6.9% | · | ? | 20.6µM*
COc1ccc(Cl)cc1NS(=O)(=O)c1cc(-c2cc(C)no2)ccc1C | 13.5% | -17.3% | 0.0% | · | 6.51µM* | 7.31µM*
O=[N+]([O-])c1nn(-c2ccc3c(c2)OCCO3)n(O)c1=Nc1ccccc1 | -10.8% | -5.9% | -2.3% | -0.6% | 25.9µM* | 23.1µM*

Compound activity as filed in PubChem.
